Source: PubChem BioAssay (NCATS)
Results filed as inconclusive are left out. The source made the active and inactive calls. The call rests on the fitted dose curve; in most records, active means well fitted curve in the direction sought with a large enough effect; inconclusive means small, poorly fitted or top-dose-only effect, or another doubt; inactive means no such curve, though single readings can be large; an effect the other way counts as inactive or inconclusive.

What was measured:
[1] = target: Lysine-specific demethylase 5B (Homo sapiens) (UniProt Q9UGL1); assay: Optimization screen for KDM5B Histone Demethylases FDH coupled qHTS against the LOPAC library (AID 1347166); further: 0% is about no effect
Chain of Lysine-specific demethylase 5B (Homo sapiens) (Q9UGL1 whole entry, looked up): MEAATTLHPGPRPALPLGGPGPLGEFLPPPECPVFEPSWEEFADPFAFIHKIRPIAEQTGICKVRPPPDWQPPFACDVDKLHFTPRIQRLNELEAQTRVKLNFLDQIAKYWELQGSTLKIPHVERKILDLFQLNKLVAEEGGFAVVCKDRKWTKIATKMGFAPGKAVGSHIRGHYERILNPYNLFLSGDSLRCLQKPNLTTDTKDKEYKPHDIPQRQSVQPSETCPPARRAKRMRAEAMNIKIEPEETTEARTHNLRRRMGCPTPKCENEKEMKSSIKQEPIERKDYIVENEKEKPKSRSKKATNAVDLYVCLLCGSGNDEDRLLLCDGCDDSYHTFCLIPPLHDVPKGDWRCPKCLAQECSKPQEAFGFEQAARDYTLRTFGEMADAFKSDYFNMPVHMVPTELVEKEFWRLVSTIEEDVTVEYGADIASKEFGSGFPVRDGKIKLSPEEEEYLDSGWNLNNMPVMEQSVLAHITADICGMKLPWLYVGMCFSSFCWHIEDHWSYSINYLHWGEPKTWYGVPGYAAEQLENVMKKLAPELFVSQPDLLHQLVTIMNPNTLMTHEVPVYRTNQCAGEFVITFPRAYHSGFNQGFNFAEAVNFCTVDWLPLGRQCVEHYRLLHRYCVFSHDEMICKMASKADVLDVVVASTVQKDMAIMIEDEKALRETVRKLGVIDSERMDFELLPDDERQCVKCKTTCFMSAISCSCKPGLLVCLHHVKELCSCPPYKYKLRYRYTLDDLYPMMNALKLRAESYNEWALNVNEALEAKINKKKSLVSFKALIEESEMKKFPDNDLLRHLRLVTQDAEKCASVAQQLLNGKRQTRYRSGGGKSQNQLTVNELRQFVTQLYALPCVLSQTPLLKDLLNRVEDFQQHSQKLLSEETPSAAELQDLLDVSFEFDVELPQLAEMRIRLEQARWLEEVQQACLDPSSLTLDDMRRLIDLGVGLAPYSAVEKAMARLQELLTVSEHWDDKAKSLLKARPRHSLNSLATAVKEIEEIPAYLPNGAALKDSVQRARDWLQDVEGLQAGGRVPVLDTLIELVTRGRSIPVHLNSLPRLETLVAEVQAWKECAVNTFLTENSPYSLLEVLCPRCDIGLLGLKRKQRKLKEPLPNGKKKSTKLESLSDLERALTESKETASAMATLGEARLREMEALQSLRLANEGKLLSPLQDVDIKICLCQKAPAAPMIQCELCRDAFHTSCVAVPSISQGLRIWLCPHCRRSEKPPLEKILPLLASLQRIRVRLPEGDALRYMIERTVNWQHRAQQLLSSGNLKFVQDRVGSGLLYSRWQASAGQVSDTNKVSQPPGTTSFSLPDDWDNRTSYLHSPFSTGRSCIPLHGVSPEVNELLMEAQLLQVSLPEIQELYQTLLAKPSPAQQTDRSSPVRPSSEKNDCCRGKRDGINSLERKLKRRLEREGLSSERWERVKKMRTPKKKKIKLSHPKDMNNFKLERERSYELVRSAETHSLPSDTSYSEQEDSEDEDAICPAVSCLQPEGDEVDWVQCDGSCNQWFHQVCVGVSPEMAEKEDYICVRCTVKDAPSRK
Method in brief: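 KDM5BDeltaAP (200nM final) preincubated 10 min with compound, then 12.5uM H3K4Me3, 25uM a-ketoglutarate, ascorbate, Fe(II), NAD+ and FDH added; 50mM HEPES pH 7.5, 0.01% Tween-20. NADH fluorescence (340/450 nm) change over 30 min, room temperature.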

[2] = qHTS to identify inhibitors of the type 1 interferon - major histocompatibility complex class I in skeletal muscle: primary screen against the NCATS Pharmaceutical Collection (AID 1347407);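 further: luminescence of HiBiT knocked into endogenous HLA-B as interferon-induced MHC class I level; on the % scale 0 is the no-effect control and ±100 the full control effect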
Method in brief: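 Immortalized human myoblasts (C25cl48) with HiBiT knocked into endogenous HLA-B*08:01 were stimulated with 4 ng/ml IFN-beta and treated with compounds (8-point, 1:5, top 46 uM final) for 24 h at 37 C; HiBiT lytic luminescence read.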

[3] = qHTS for inhibitors of adenylyl cyclases using a fission yeast platform: a pilot screen against the NCATS LOPAC library (AID 1347410);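 further: plate controls were DMSO vehicle for no effect and DPI positive control for full effect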
Method in brief: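 S. pombe CHP2027 (AC9-GNAS-PDE4D2) carrying a PKA-repressed fbp1-GFP reporter was exposed to LOPAC compounds (final up to 57 µM) for 18 h at 30C in the dark, in EMM with histidine, lysine and uracil; GFP gain-of-signal read by laser scanning cytometry.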

[4] = target: Protein phosphatase 1D (Homo sapiens) (UniProt O15297); assay: RapidFire Mass Spectrometry qHTS Assay for Modulators of WT P53-Induced Phosphatase 1 (WIP1) (AID 1347424);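 further: amount of dephosphorylated VEPPL-S-QETFS peptide product formed by WIP1; series mostly up to about 63 µM; plate controls were DMSO wells for no effect and GSK830371 inhibitor control at 10 µM for full effect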
Chain of Protein phosphatase 1D (Homo sapiens) (O15297 whole entry, looked up): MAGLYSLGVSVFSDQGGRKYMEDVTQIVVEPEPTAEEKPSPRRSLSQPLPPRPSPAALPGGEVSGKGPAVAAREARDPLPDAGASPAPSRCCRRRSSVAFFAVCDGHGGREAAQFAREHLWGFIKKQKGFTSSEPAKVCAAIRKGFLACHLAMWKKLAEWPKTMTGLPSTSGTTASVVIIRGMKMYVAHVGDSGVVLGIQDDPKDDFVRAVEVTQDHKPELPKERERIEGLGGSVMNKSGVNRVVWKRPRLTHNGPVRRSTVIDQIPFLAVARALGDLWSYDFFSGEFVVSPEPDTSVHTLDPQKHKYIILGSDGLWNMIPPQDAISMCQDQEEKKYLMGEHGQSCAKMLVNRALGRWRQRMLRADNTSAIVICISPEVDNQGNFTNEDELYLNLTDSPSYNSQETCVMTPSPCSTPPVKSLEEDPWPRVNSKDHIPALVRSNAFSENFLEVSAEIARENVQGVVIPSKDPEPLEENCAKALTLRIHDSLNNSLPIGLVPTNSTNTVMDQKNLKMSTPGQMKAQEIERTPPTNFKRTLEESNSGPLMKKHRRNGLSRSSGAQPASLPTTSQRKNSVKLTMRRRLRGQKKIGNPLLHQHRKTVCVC
Method in brief: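 10 nM WIP1 + cpd, 1 h RT; + 2 uM VEPPL-pS-QETFS, 5 min RT; stop 0.5% formic acid; labelled product standard 1 uM; RapidFire MS. Buffer 50 mM Tris pH 7.5, 30 mM MgCl2, 1 mM TCEP.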

[5] = target: Protein phosphatase 1D (Homo sapiens) (UniProt O15297); assay: Rhodamine-PBP qHTS Assay for Modulators of WT P53-Induced Phosphatase 1 (WIP1) (AID 1347425); further: % of control where 0% means no effect
Method in brief: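 WIP1 (5 nM final) was preincubated with compound for 1 hour at room temperature. It then dephosphorylated 10 uM VEPPL-pS-QETFS peptide in Tris-HCl pH 7.5 with 30 mM MgCl2. Released Pi was detected by 10 uM Rh-PBP fluorescence (ex 525/em 598 nm) read at 1-min intervals for 11 min, as delta f1 - f0.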

[6] = Validation qHTS assay for inhibitors of Activation Induced Cytidine Deaminase (AID): UDG Counterscreen signal (AID 1347427); further: potency means the concentration at half of the fitted maximal effect
Method in brief: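 Counterscreen read of UDG activity (2 U/mL, 4/3x) in the FRET deamination format with AID (1 uM, 4/3x), DJC20/DJC23 substrates (250 nM, 4x), 4 h at room temperature. NaOH stop, fluorescence at 560 ex/665 em.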

[7] = target: Single-stranded DNA cytosine deaminase (Homo sapiens) (UniProt Q9GZX7); assay: Validation qHTS assay for inhibitors of Activation Induced Cytidine Deaminase (AID): AID signal (AID 1347429); further: potency means the concentration at half of the fitted maximal effect
Chain of Single-stranded DNA cytosine deaminase (Homo sapiens) (Q9GZX7 whole entry, looked up): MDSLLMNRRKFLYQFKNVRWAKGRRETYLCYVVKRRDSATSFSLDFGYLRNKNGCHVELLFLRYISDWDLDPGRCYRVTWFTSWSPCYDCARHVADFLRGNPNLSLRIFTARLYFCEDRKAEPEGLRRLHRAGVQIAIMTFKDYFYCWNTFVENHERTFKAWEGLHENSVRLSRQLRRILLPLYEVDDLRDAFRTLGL
Method in brief: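 Fluorescence at 540 nm excitation and 590 nm emission reports ssDNA cytosine deamination by AID, with UDG in the same well. Compound-treated reactions ran 4 hr at room temperature with DJC20/DJC23 substrate, followed by 30 min NaOH treatment.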

[8] = Primary qHTS for inhibitors of La Crosse Virus (LACV) - induced cell death in SH-SY5Y cells (AID 1508616);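 further: top concentration of the series differs between compounds; 0% = infected DMSO wells and 100% = uninfected DMSO wells; higher means more rescue of cells from virus-induced death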
Method in brief: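 Protection against LACV-induced cell death is scored in SH-SY5Y cells exposed to compounds and virus (0.01 MOI) for 6 days. Data normalized to virus-infected DMSO wells and virus-free DMSO wells.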

[9] = tested on: Zika virus NS2B-NS3 protease (linked construct); assay: Primary screen NINDS Rhodamine qHTS for Zika virus inhibitors (AID 1347160); further: nearly all actives have a fitted effect of over 55% in size
Method in brief: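 Purified NS2B-NS3 protease with the NS2B hydrophilic domain joined by a flexible linker (25 nM) in 10 mM Tris-HCl pH 8.0, 0.01% Tween 20, preincubated 15 min at RT with compound; Rhodamine110 peptide substrate 1.5 µM; fluorescence change over 15 min; 4-parameter Hill fit.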

[10] = tested on: Zika virus NS2B-NS3 protease (unlinked complex); assay: Primary screen GU Rhodamine qHTS for Zika virus inhibitors: Unlinked NS2B-NS3 protease assay (AID 1347159); further: nearly all actives have a fitted effect of over 60% in size; further: potency means the concentration at half of the fitted maximal effect
Method in brief: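 Noncovalent NS2B hydrophilic domain/NS3 protease complex (25 nM final) in 10 mM Tris-HCl pH 8.0, 0.01% Tween 20, preincubated 15 min with compounds (up to 114 microM), then 1.5 microM Rhodamine110 substrate. Fluorescence change over 15 min fitted to 4-parameter Hill.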

[11] = tested on: Zika virus NS2B-NS3 protease; assay: Primary screen GU AMC qHTS for Zika virus inhibitors (AID 1347154);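 further: 0% = no-inhibitor control and -100% = no-enzyme control; nearly all actives have a fitted effect of over 70% in size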
Method in brief: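 Fluorogenic AMC-substrate cleavage by noncovalent NS2B-NS3 protease complex (25 nM, pH 8.0 Tris buffer with Tween 20) followed for 15 minutes at room temperature (~20% conversion). Percent inhibition from ex340/em450 signal change, fitted by 4-parameter Hill equation.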

[12] = qHTS to identify inhibitors of the type 1 interferon - major histocompatibility complex class I in skeletal muscle: primary screen against the NCATS LOPAC collection (AID 1347405);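 further: lytic HiBiT luminescence reporting HLA-B protein level; on the % scale 0 is the no-effect control and ±100 the full control effect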
Method in brief: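 Luminescence from HiBiT fused to endogenous HLA-B in CRISPR-engineered human myoblasts served as the read-out. Cells received 4.0 ng/ml IFN-beta plus compound (seven concentrations, 1:4.3 steps, highest 46 uM final) for 24 hrs before lytic detection.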

[13] = Vero cells viability qHTS for Zika virus inhibitors (AID 1347167); further: on the % scale 0 is the no-effect control and ±100 the full control effect
Method in brief: (§1)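 Compounds were tested in concentration series on cells grown in DMEM containing 4% FBS. After 24 to 48 hours, cellular ATP was measured by luminescence with CellTiter Glo.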

[14] = HepG2 cells viability qHTS for Zika virus inhibitors (AID 1347168); further: on the % scale 0 is the no-effect control and ±100 the full control effect
Method in brief: as §1

[15] = Tertiary RLuc qRT-PCR qHTS assay for Zika virus inhibitors (AID 1347169); further: top concentration of the series differs between compounds; on the % scale 0 is the no-effect control and ±100 the full control effect; nearly all actives have a fitted effect of over 55% in size
Method in brief: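 Vero cells (1,000 per well) plated overnight at 37 degrees C, treated with compound in DMSO, then infected with recombinant ZIKV-RLuc (Cambodian) at MOI 1-2 for 48-72 hrs. Live-cell Renilla luciferase substrate added; luminescence read after 1-1.5 hrs.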

[16] = qHTS to identify inhibitors of the type 1 interferon - major histocompatibility complex class I in skeletal muscle: primary screen against the NCATS Mechanism Interrogation Plate v5.0 (MIPE) Libary (AID 1347411);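 further: plate controls were vehicle for no effect and reference inhibitor for full effect; nearly all actives have a fitted effect of over 65% in size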
Method in brief: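 Luminescence from HiBiT-tagged endogenous HLA-B*08:01 served as the MHC class I read-out. CRISPR-engineered C25cl48 human myoblasts received 4.0 ng/ml IFN-beta plus compound for 24 hrs, with an 11-point, 1:3 series topping at 46 uM final.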

[17] = tested on: Zika virus NS2B-NS3 protease (linked); assay: 384 well plate NINDS AMC confirmatory qHTS for Zika virus inhibitors (AID 1347163);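 further: linked protease at 5 30 or 60 nM final depending on run; fluorescence of AMC released from Ac-VKTGKR-AMC peptide cleaved by the protease; top concentration of the series differs between compounds; 0% = no-inhibitor control and -100% = no-enzyme control; nearly all actives have a fitted effect of over 50% in size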
Method in brief: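 Linked NS2B-NS3 protease (final 5 nM, 30 nM or 60 nM) was preincubated with compounds (final up to 1 mM) for ~15 minutes. Ac-VKTGKR-AMC substrate (final 30 microM) then reacted for 25 minutes at room temperature in the dark. Fluorescence (ex 355/em 460 nm) was normalized to no-enzyme and no-inhibitor controls.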

[18] = tested on: Zika virus NS2B-NS3 protease (linked construct); assay: 384 well plate NINDS Rhodamine confirmatory qHTS for Zika virus inhibitors (AID 1347164); conditions: rhodamine-110 peptide substrate fluorescence;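 further: fluorescence from protease cleavage of Ac-LKRR-rhodamine 110 substrate; potency means the concentration at half of the fitted maximal effect; nearly all actives have a fitted effect of over 65% in size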
Method in brief: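 Linked protease at a final 5 nM, 30 nM or 60 nM was preincubated ~15 min with compounds, then given 10 microM Ac-LKRR-Rhodamine 110. Fluorescence (ex 485/em 538 nm) after 25 min in the dark at room temperature.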

CN(C)CCCN1c2ccccc2Sc2ccc(Cl)cc21
inactive: outcome [1] | Potency [2] | outcome [3] | outcome [4] | outcome [5] | Potency [6] | Potency [7] | outcome [8]

Nc1ccc(S(=O)(=O)Nc2nccs2)cc1
inactive: Potency [9] | outcome [4] | outcome [5] | outcome [8]

O=C1Nc2ccc(Cl)cc2[C@@](C#CC2CC2)(C(F)(F)F)O1
active: Potency [10] 44.7 µM
inactive: Potency [9] | Potency [2] | outcome [5] | outcome [8]

CCC(=O)c1ccc(O)cc1
inactive: Potency [11] | outcome [5]

Cc1cc(N)c2ccccc2[n+]1CCCCCCCCCC[n+]1c(C)cc(N)c2ccccc21
inactive: Potency [10] | Potency [9] | Potency [12] | outcome [3] | outcome [8]
active: Potency [6] 89.1 µM | Potency [7] 50.1 µM

NC1[C@H]2CN(c3nc4c(cc3F)c(=O)c(C(=O)O)cn4-c3ccc(F)cc3F)C[C@@H]12 (stereo partly specified)
inactive: Potency [13] | outcome [14] | Potency [15] | outcome [3] | outcome [4] | outcome [5] | outcome [8]

CCCCOc1cc(C(=O)OCCN(CC)CC)ccc1N
inactive: Potency [10] | Potency [9] | Potency [2] | outcome [5] | outcome [8]

c1ccc2c(CC3=NCCN3)cccc2c1
inactive: Potency [11] | outcome [5] | outcome [8]

CC1(C)[C@@H]2CC[C@@]1(C)C(=O)C2
inactive: Potency [11] | outcome [5] | outcome [8]

C[C@H]1O[C@@H](n2cc(F)c(=O)[nH]c2=O)[C@H](O)[C@@H]1O
inactive: Potency [12] | Potency [2] | outcome [3] | Potency [16] | outcome [4] | outcome [5] | outcome [8]

C[C@]12CC[C@@H]3c4ccc(O)cc4CC[C@H]3[C@@H]1CC[C@@H]2OC(=O)CCC1CCCC1
inactive: Potency [2] | outcome [4] | outcome [5] | outcome [8]
active: Potency [10] 20 µM

NCCNCCNCCNCCN
inactive: activity change, negative = inhibition [11] -0.671% [at 6.83 µM] | activity change, negative = inhibition [5] 12% [at 11.5 µM] | activity change [8] -4.84% [at 0.858 µM]

CC(=O)Oc1ccc(C2(c3ccc(OC(C)=O)cc3)C(=O)Nc3ccccc32)cc1
inactive: Potency [11] | outcome [4] | outcome [5] | outcome [8]

COc1ccc(Cl)cc1C(=O)NCCc1ccc(S(=O)(=O)NC(=O)NC2CCCCC2)cc1
inactive: Potency [9] | outcome [1] | Potency [12] | Potency [2] | outcome [3] | Potency [6] | Potency [7]

O=Cc1ccccc1C=O
inactive: Potency [11] | outcome [4] | outcome [5] | outcome [8]

CC(C)(O)c1ccccc1CC[C@@H](SCC1(CC(=O)O)CC1)c1cccc(/C=C/c2ccc3ccc(Cl)cc3n2)c1
active: Potency [10] 3.16 µM | Potency [18] 112 µM
inactive: Potency [17] | Potency [13] | outcome [14] | Potency [15] | Potency [2] | outcome [8]

C[C@]12C[C@H](O)[C@H]3[C@@H](CCC4=CC(=O)CC[C@@]43C)[C@@H]1CC[C@@H]2C(=O)CO
inactive: outcome [1] | Potency [12] | Potency [2] | outcome [3] | outcome [4] | outcome [5] | Potency [6] | Potency [7] | outcome [8]
